Measured values: PubChem BioAssay AID1159580 (chemical genetic matrix, 2015)
Hit rate of the full screen: of about 5,500 compounds, about 2,000 (36%) were called active. Inconclusive results (about 18%) are left out. Rule as the data show it: active = normalized growth mostly below about 0.91 (no sharp cut-off); inconclusive = no clear call, values can overlap the other calls; inactive = mostly above about 0.92. This is one part of the list.

Assay: chemical genetic growth profiling, strain panel (AID 1159580);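 also: tested at 20 µM; growth read once vehicle control cultures reached saturation at 30 °C; 1 = growth at the plate median or of vehicle wells; lower values mean less growth of the strain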
Settings: growth OD

Measured: normalized growth

CC(=O)NS(=O)(=O)c1ccc(N)cc1
inactive: S. cerevisiae deletion strains, locus YJR066W, strain TOR1, active compounds read low 0.931 | S. cerevisiae deletion strains, locus YKL009W, strain mrt4, active compounds read low 0.975 | S. cerevisiae deletion strains, locus YKL068W, active compounds read low 0.989 | S. cerevisiae deletion strains, locus YKL085W, strain MDH1 (second series), active compounds read low 0.982 | S. cerevisiae deletion strains, locus YKL085W, strain MDH1, active compounds read low 0.982 | S. cerevisiae deletion strains, locus YKL160W, strain elf1, active compounds read low 1 | S. cerevisiae deletion strains, locus YKL190W, strain CNB1, active compounds read low 0.997 | S. cerevisiae deletion strains, locus YKR001C, strain vps1, active compounds read low 0.975 | S. cerevisiae deletion strains, locus YKR026C, strain gcn3, active compounds read low 1.01 | S. cerevisiae deletion strains, locus YKR091W, strain srl3, active compounds read low 1.01 | S. cerevisiae deletion strains, locus YLL001W, strain dnm1, active compounds read low 1 | S. cerevisiae deletion strains, locus YLL026W, active compounds read low 1.01 | S. cerevisiae deletion strains, locus YLL041C, strain sdh2, active compounds read low 1.02 | S. cerevisiae deletion strains, locus YLR027C, strain aat2, active compounds read low 1.01 | S. cerevisiae deletion strains, locus YLR039C, strain RIC1, active compounds read low 1 | S. cerevisiae deletion strains, locus YLR058C, strain SHM2, active compounds read low 0.992 | S. cerevisiae deletion strains, locus YLR102C, strain apc9, active compounds read low 0.988 | S. cerevisiae deletion strains, locus YLR113W, strain HOG1, active compounds read low 0.983 | S. cerevisiae deletion strains, locus YLR221C, strain rsa3, active compounds read low 1.01 | S. cerevisiae deletion strains, locus YLR258W, strain gsy2, active compounds read low 1.01 | S. cerevisiae deletion strains, locus YLR262C, strain YPT6 (second series), active compounds read low 1.03 | S. cerevisiae deletion strains, locus YLR262C, strain YPT6, active compounds read low 1 | S. cerevisiae deletion strains, locus YLR268W, strain sec22, active compounds read low 0.945 | S. cerevisiae deletion strains, locus YLR320W, strain mms22, active compounds read low 1.01 | S. cerevisiae deletion strains, locus YLR330W, strain CHS5, active compounds read low 0.993 | S. cerevisiae deletion strains, locus YLR342W, strain FKS1 (second series), active compounds read low 0.992 | S. cerevisiae deletion strains, locus YLR342W, strain FKS1, active compounds read low 1.01 | S. cerevisiae deletion strains, locus YLR357W, strain rsc2, active compounds read low 1.04 | S. cerevisiae deletion strains, locus YLR370C, strain arc18, active compounds read low 1.01 | S. cerevisiae deletion strains, locus YLR371W, strain rom2, active compounds read low 0.98 | S. cerevisiae deletion strains, locus YLR384C, strain iki3, active compounds read low 1.01 | S. cerevisiae deletion strains, locus YLR418C, strain cdc73, active compounds read low 0.968 | S. cerevisiae deletion strains, locus YML016C, strain PPZ1, active compounds read low 0.99 | S. cerevisiae deletion strains, locus YML032C, strain rad52, active compounds read low 0.976 | S. cerevisiae deletion strains, locus YML120C, strain ndi1, active compounds read low 1.01 | S. cerevisiae deletion strains, locus YML124C, strain tub3, active compounds read low 0.977 | S. cerevisiae deletion strains, locus YMR058W, strain fet3, active compounds read low 1.03 | S. cerevisiae deletion strains, locus YMR078C, strain ctf18, active compounds read low 0.985 | S. cerevisiae deletion strains, locus YMR125W, strain sto1, active compounds read low 1 | S. cerevisiae deletion strains, locus YMR129W, active compounds read low 1.01 | S. cerevisiae deletion strains, locus YMR205C, strain PFK2, active compounds read low 1.02 | S. cerevisiae deletion strains, locus YMR223W, strain ubp8, active compounds read low 0.996 | S. cerevisiae deletion strains, locus YMR231W, strain pep5, active compounds read low 1.01 | S. cerevisiae deletion strains, locus YMR307W, strain GAS1, active compounds read low 0.985 | S. cerevisiae deletion strains, locus YNL067W, strain RPL9B, active compounds read low 1 | S. cerevisiae deletion strains, locus YNL071W, strain lat1, active compounds read low 0.999 | S. cerevisiae deletion strains, locus YNL128W, strain TEP1, active compounds read low 0.978 | S. cerevisiae deletion strains, locus YNL183C, strain NPR1, active compounds read low 0.951 | S. cerevisiae deletion strains, locus YNL209W, strain ssb2, active compounds read low 1.03 | S. cerevisiae deletion strains, locus YNL233W, strain BNI4, active compounds read low 0.993 | S. cerevisiae deletion strains, locus YNL248C, strain rpa49, active compounds read low 1.03 | S. cerevisiae deletion strains, locus YNL250W, strain rad50, active compounds read low 0.971 | S. cerevisiae deletion strains, locus YNL271C, strain bni1, active compounds read low 0.973 | S. cerevisiae deletion strains, locus YNL298W, strain CLA4, active compounds read low 0.974 | S. cerevisiae deletion strains, locus YNL307C, strain MCK1, active compounds read low 0.97 | S. cerevisiae deletion strains, locus YNL322C, strain KRE1 (second series), active compounds read low 0.995 | S. cerevisiae deletion strains, locus YNL322C, strain KRE1, active compounds read low 0.992 | S. cerevisiae deletion strains, locus YNR049C, strain mso1, active compounds read low 1.01 | S. cerevisiae deletion strains, locus YNR052C, strain pop2, active compounds read low 0.977 | S. cerevisiae deletion strains, locus YOL006C, strain TOP1, active compounds read low 1.02 | S. cerevisiae deletion strains, locus YOL012C, strain htz1 0.651 | S. cerevisiae deletion strains, locus YOL147C, strain pex11, active compounds read low 0.985 | S. cerevisiae deletion strains, locus YOR001W, strain rrp6, active compounds read low 1.02 | S. cerevisiae deletion strains, locus YOR061W, strain CKA2, active compounds read low 0.989 | S. cerevisiae deletion strains, locus YOR069W, strain VPS5, active compounds read low 0.984 | S. cerevisiae deletion strains, locus YOR070C, strain gyp1, active compounds read low 1.02 | S. cerevisiae deletion strains, locus YOR080W, strain dia2, active compounds read low 1.01 | S. cerevisiae deletion strains, locus YOR083W, strain WHI5, active compounds read low 1 | S. cerevisiae deletion strains, locus YOR106W, strain vam3, active compounds read low 1.02 | S. cerevisiae deletion strains, locus YOR136W, strain idh2, active compounds read low 0.996 | S. cerevisiae deletion strains, locus YOR144C, strain elg1, active compounds read low 0.987 | S. cerevisiae deletion strains, locus YOR184W, strain ser1, active compounds read low 0.989 | S. cerevisiae deletion strains, locus YOR231W, strain MKK1, active compounds read low 0.997 | S. cerevisiae deletion strains, locus YOR265W, strain rbl2, active compounds read low 1.01 | S. cerevisiae deletion strains, locus YOR270C, strain vph1, active compounds read low 1.04 | S. cerevisiae deletion strains, locus YOR290C, strain snf2, active compounds read low 1 | S. cerevisiae deletion strains, locus YOR316C, strain cot1, active compounds read low 0.982 | S. cerevisiae deletion strains, locus YPL051W, strain arl3, active compounds read low 1.02 | S. cerevisiae deletion strains, locus YPL078C, strain atp4, active compounds read low 1.01 | S. cerevisiae deletion strains, locus YPL106C, strain sse1, active compounds read low 1.01 | S. cerevisiae deletion strains, locus YPL240C, strain hsp82, active compounds read low 1.02 | S. cerevisiae deletion strains, locus YPL241C, strain CIN2, active compounds read low 0.995 | S. cerevisiae deletion strains, locus YPL256C, strain CLN2, active compounds read low 1 | S. cerevisiae deletion strains, locus YPR119W, strain clb2, active compounds read low 0.995 | S. cerevisiae deletion strains, locus YPR141C, strain kar3, active compounds read low 0.981 | S. cerevisiae deletion strains, locus YPR163C, strain tif3, active compounds read low 0.982 | S. cerevisiae deletion strains, locus YPR167C, strain met16, active compounds read low 0.982 | S. cerevisiae deletion strains, strain wtn01, active compounds read low 0.969 | S. cerevisiae strains, strain wild type, active compounds read low 1
